Measured values from PubChem BioAssay (NCATS).
Several values for one entry are separate records, joined by “and”; a condition that tells them apart may be missing. Equal values may be shown once. Records with an inconclusive call do not appear. Activity calls are given as the source filed them. Calls come from the whole dose curve; as a rule, active = well fitted curve in the direction sought with a large enough effect in the signal ratio, with a control signal flat; inconclusive = small, poorly fitted or top-dose-only effect, or a change in a side signal; inactive = no such curve, though single readings can be large or run the other way; the % refers to the signal ratio.

These compounds were tested against Glucocorticoid receptor (Homo sapiens) (UniProt P04150) (assay: qHTS assay for small molecule agonists of glucocorticoid receptor signaling (AID 588532)). Conditions: HeLa MMTV-bla, beta-lactamase ratio, agonist, 18 h; active compounds read high; percent of dexamethasone control, DMSO zero.
Glucocorticoid receptor (Homo sapiens), sequence (P04150 whole entry, looked up): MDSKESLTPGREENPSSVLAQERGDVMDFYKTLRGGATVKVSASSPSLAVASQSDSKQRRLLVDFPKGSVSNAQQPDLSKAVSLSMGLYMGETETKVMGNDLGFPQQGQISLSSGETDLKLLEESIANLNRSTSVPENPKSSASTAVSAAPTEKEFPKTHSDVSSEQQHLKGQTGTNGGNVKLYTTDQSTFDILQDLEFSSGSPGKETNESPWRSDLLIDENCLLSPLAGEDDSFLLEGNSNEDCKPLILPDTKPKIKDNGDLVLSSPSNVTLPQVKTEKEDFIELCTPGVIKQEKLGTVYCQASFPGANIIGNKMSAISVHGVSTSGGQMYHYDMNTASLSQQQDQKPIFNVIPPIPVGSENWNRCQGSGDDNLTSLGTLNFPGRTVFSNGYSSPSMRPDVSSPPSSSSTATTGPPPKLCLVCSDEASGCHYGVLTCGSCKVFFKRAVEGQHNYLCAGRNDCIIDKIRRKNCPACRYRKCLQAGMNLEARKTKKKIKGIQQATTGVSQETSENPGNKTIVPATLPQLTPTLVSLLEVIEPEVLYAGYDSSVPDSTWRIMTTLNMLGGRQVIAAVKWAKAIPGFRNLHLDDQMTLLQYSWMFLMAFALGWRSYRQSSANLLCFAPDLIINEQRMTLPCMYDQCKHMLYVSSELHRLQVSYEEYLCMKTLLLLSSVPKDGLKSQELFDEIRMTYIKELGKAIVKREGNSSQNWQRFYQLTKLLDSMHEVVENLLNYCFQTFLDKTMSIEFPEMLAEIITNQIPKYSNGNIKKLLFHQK
Source text: NIH Chemical Genomics Center [NCGC] U.S. Environmental Protection Agency [EPA] National Institutes of Environmental Health Sciences [NIEHS] National Toxicology Program [NTP] NCGC Assay Overview The Glucocorticoid receptor (GR), a nuclear receptor subfamily member and its natural ligands includes […] etc. The GR is a validated drug target for inflammation. GR ligands such as dexamethasone are clinically available as anti-inflammatory drugs. Glucocorticoids implicate role in carbohydrate, protein and lipid metabolisms and programmed cell death. They are also a component of many chemotherapy regimens for the treatment of leukemias, lymphomas, and myelomas because of their role in the induction of apoptosis.
NCGC Assay Protocol Summary Using a beta-lactamase reporter-gene under control of glucocorticoid response element (GRE), a cell-based assay [CellSensor MMTV-bla HeLa cell line assay developed by Invitrogen] was used to measure GR ligands signaling. CellSensor MMTV-bla HeLa cells were used with assay medium containing 1% charcoal/dextran treated FBS, 0.1 mM NEAA, 1 mM sodium pyruvate and 25mM HEPES. The assay was performed in clear bottom black Greiner 1536-well plates. Dexamethasone and Mifepristine were used in the screen as agonist and antagonist positive controls respectively. Library compounds were measured for their ability to stimulate the reporter gene activity. Compounds were screened in a titration series in 1536-well format. The fluorescence intensity (405 nm excitation, 460/530 nm emission) was measured using an EnVision plate reader. Data was normalized relative to Dexamethasone control (0.1 uM, 100%), and DMSO only wells (basal, 0%). Concentration-response titration points for each compound were fitted to the Hill equation yielding concentrations of half-maximal stimulation (EC50) and maximal response (efficacy) values. qHTS protocol for GR beta-lactamase assay in agonist mode [Step] [Parameter] [Value] [Description] 1. Reagent; 6 uL; 1500 cells/well 2. Incubation; 37 C for 3-5 hrs 3. Compounds; 23 nL; 0.59 nM to 92 uM 4. Controls (Dexamethasone); 23 nL, - One column with dose response, start 4.6uM, 1:3 dilutions in duplicates - Final concentrations of 0.1 uM and 2 nM in two columns 5. Incubation; 37 C for 18 hrs 6. Detection reagent; 1 uL of CCF4-dye 7. Incubation; RT for 2 hrs 8. Detection; Fluorescence; Envision plate reader

Structure (SMILES) | activation
CC(C)NCC(O)c1ccc(O)c(O)c1 (centres undefined) | -1.74% (inactive)
CC#C[C@]1(O)CC[C@H]2[C@@H]3CCC4=CC(=O)CCC4=C3[C@@H](c3ccc(N(C)C)cc3)C[C@@]21C | -13.5% (inactive)
NS(=O)(=O)c1cc2c(cc1Cl)NCNS2(=O)=O | -0.573% (inactive)
O=C(Nc1ccc([N+](=O)[O-])cc1Cl)c1cc(Cl)ccc1O | -5.17% (inactive)
Cc1cn([C@H]2C[C@H](N=[N+]=[N-])[C@@H](CO)O2)c(=O)[nH]c1=O | -3.02% (inactive) and 6.31% (inactive)
CCC1(c2ccccc2)C(=O)NCNC1=O | -1.52% (inactive) and -4.43% (inactive)
COc1ccc2c(c1)c(CC(=O)O)c(C)n2C(=O)c1ccc(Cl)cc1 | -6.76% (inactive)
CCOC(=O)C(C)(C)Oc1ccc(Cl)cc1 | -5.3% (inactive)
CC(C)Cc1ccc(C(C)C(=O)O)cc1 (centres undefined) | -8.45% (inactive)
Cn1cnc2c1c(=O)[nH]c(=O)n2C | -4.06% (inactive)
COc1ccc2[nH]cc(CCNC(C)=O)c2c1 | -4.76% (inactive) and 1.7% (inactive) and -3.63% (inactive)
Clc1ccc(C(c2ccccc2Cl)C(Cl)Cl)cc1 (centres undefined) | -3.98% (inactive)
Cn1c(=O)c2c(ncn2C)n(C)c1=O | -1.83% (inactive)
N[C@@H](Cc1c[nH]c2ccc(O)cc12)C(=O)O | -7.97% (inactive)
CC(C)(Oc1ccc(C2CC2(Cl)Cl)cc1)C(=O)O (centres undefined) | -2.49% (inactive)
CN(C)CCOC(c1ccccc1)c1ccccc1 | -3.72% (inactive)
O=c1c(-c2ccc(O)cc2)coc2cc(O)cc(O)c12 | -14.7% (inactive) and -3.51% (inactive)
O=C(CCCN1CCC(O)(c2ccc(Cl)cc2)CC1)c1ccc(F)cc1 | -2.91% (inactive)
NCCS(=O)(=O)O | 1.42% (inactive)
